This assay in a line: reduction of endogenous Shn3 mRNA, dose response, qPCR, Clone20 cells, cherry-pick (AID 743415).

Entries with a potency or affinity are not part of this list. Active and inactive are the calls of the source.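 The calls were made as follows: active = compounds lowering Shn3 expression whose fitted half-maximal concentration is at most twice the top valid dose; inconclusive = flat partial decrease or an invalid curve fit; inactive = the rest.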

In the case of `O=c1[nH]c2ccccc2n1C1CCN(C(CCc2ccccc2)c2nnnn2Cc2ccccc2)CC1` (configuration not stated), the molecule was called inactive.
The entry for `COC(=O)C1=C(c2ccc(OCc3ccccc3)cc2)C[C@@H]2CC[C@H]1N2C(=O)NCCCCc1ccccc1` is “inactive”.

Source of the values: PubChem BioAssay AID743415 (Broad Institute, 2014).
